PubChem BioAssay (NCATS)
Results filed as inconclusive are left out. A number with no mark means an inactive call. Calls of active or inactive are those of the source. Calls come from the whole dose curve; as a rule, active = well fitted inhibition curve with a large enough effect; inconclusive = small, poorly fitted or top-dose-only effect; inactive = flat fitted curve, though single readings scatter.

Test: P-glycoprotein substrates identified in KB-8-5-11 adenocarcinoma cell line, qHTS therapeutic library screen (AID 1346987); note: nearly all actives have a fitted effect of over 65% in size
Conditions: KB-8-5-11 (P-gp overexpressing) viability, CellTiter-Glo, 72 h; series mostly up to 44.5 µM; activity change, negative = cytotoxicity: at the top concentration
Method in brief: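 Compounds are pinned in dose-response onto KB-8-5-11 cells (500 cells/well, colchicine-free medium) and left 72 h at 37 degree C. CellTiter-Glo luminescence then yields AC50 values.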
% is set by controls: 0 for no effect and ±100 for the full control effect; potency is the fitted concentration of half-maximal effect.

SMILES	activity change, negative = cytotoxicity	outcome	Potency
CC1(O)CC(O)C2(O)C=COC(O[C@@H]3O[C@H](CO)[C@@H](O)[C@H](O)[C@H]3O)C12 (stereo partly specified)	5.69%	–	–
CC(=O)CCC1=C(C)C(O[C@@H]2O[C@H](CO)[C@@H](O)[C@H](O)[C@H]2O)C(O)CC1(C)C (stereo partly specified)	–	inactive	–
C=C[C@]1(C)C=C2CCC3C(C)(CCC[C@@]3(C)C(=O)O)C2CC1 (stereo partly specified)	2.25%	–	–
CC(C)CCC1(O)C(=O)C(C)(C)C(O[C@@H]2O[C@H](CO)[C@@H](O)[C@H](O)[C@H]2O)C(C)(C)C1O (stereo partly specified)	-4.18% [at 17.3 µM]	–	–
CC1=CC(=O)C(=C(C)C)CC2C1CCC2(C)O (stereo unspecified)	-3.42%	–	–
C=CC(=O)Nc1cc(Nc2ncc(Cl)c(-c3c[nH]c4ccccc34)n2)c(OC)cc1N(C)CCN(C)C	–	–	5.17 µM (active)
COc1cc(C)c(C(=O)Oc2cc(C)c(C(=O)Oc3cc(C)c(C(=O)NC(C)C(=O)O)c(O)c3)c(O[C@@H]3O[C@H](CO)[C@@H](O)[C@H](O)[C@H]3OC(C)=O)c2)c(OC)c1 (stereo partly specified)	9.86% [at 17.3 µM]	–	–
COc1ncc(Nc2ncc([C@H](C)N3CCN(S(C)(=O)=O)CC3)cc2-c2nc(C)nc(N)n2)cc1F	–	–	9.2 µM (active)
COc1ccc2[nH]c3c(-c4cccc5ccccc45)nccc3c2c1	–	–	0.92 µM (active)
CO[C@H]1/C=C/C=C/C=C/C[C@H](OC(=O)[C@@H](C)NC(=O)C2CCCCC2)[C@H](C)[C@@H](O)/C(C)=C/CCc2cc(O)cc(c2)NC(=O)C1	-19.1% [at 17.3 µM]	–	–
CO[C@H]1/C=C\O[C@@]2(C)Oc3c(C)c(O)c4c(O)c(c5c(nc6cc(C)ccn65)c4c3C2=O)NC(=O)/C(C)=C\C=C/[C@H](C)[C@H](O)[C@@H](C)[C@@H](O)[C@@H](C)[C@H](OC(C)=O)[C@@H]1C	–	inactive	–
